From PubChem BioAssay (NCI)
“And” between values parts separate entries of the source, which are not always exact repeats. Equal entries are not always repeated. About 83,000 compounds went through this panel and 20% of them were active in at least one assay; those are over-represented in the sample as a whole.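 Compound tested at a single concentration for 48 hours in 96-well plates; a percent growth value below 10 was scored as active.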 Some structures have more than one record in an assay (separate samples or runs), and their calls can disagree. The source made the active and inactive calls.

Columns and labels:
Experiment in all cases: NCI-60 one-dose screen, 48 h (100 = growth as untreated, 0 = no growth, -100 = all killed)
[1] = test system: DU-145 prostate
[2] = test system: K-562 leukemia
[3] = test system: MALME-3M melanoma
[4] = test system: MDA-MB-231 breast
[5] = test system: RXF 393 renal
[6] = test system: SF-268 CNS
[7] = test system: SF-295 CNS
[8] = test system: SF-539 CNS
[9] = test system: UACC-257 melanoma
[10] = test system: M14 melanoma

Measured: growth

CC1(C)OB(c2ccc(Cn3cc(F)c(=O)[nH]c3=O)cc2)OC1(C)C
inactive: [1]; 10 µM 113% | [1]; 50 µM 84% | [2]; 10 µM 110% | [2]; 50 µM 29.7% | [3]; 10 µM 97.2% | [3]; 50 µM 44.7% | [4]; 10 µM 124% | [4]; 50 µM 86.1% | [5]; 10 µM 99.7% | [5]; 50 µM 59.9% | [6]; 10 µM 94.7% | [6]; 50 µM 68.7% | [7]; 10 µM 102% | [7]; 50 µM 85.5% | [8]; 10 µM 101% | [8]; 50 µM 61.4% | [9]; 10 µM 103% | [9]; 50 µM 67.3% | [10]; 10 µM 103% | [10]; 50 µM 44.9%

O=[N+]([O-])c1ccccc1N(S(=O)(=O)c1ccccc1)S(=O)(=O)c1ccccc1
inactive: [1]; 10 µM unless noted 118% and 99.7% | [2]; 10 µM unless noted 93% and 113% | [3]; 10 µM unless noted 120% and 109% | [4]; 10 µM unless noted 112% and 96.5% | [5]; 10 µM unless noted 119% and 108% | [6]; 10 µM unless noted 96.3% and 95.2% | [7]; 10 µM unless noted 108% and 77.6% | [8]; 10 µM unless noted 117% and 104% | [9]; 10 µM unless noted 85.7% and 92.4% | [10]; 10 µM unless noted 128% and 98.6%

CC1=C(/C=C/C(C)=C/C=C/C(C)=C/C=N/NC(=S)NC(=S)N/N=C/C=C(C)/C=C/C=C(C)/C=C/C2=C(C)CCCC2(C)C)C(C)(C)CCC1
active: [2]; 10 µM unless noted 1.87% and -33.1% | [3]; 10 µM unless noted -42.6% and -41.6% | [5]; 10 µM unless noted -98.2% | [8]; 10 µM unless noted -82.5% and -94.5% | [10]; 10 µM unless noted -94.8% and -97.5%
30.3% (inactive) and -7.18% (active): [7]; 10 µM unless noted
30.9% (inactive) and -13% (active): [6]; 10 µM unless noted
21.6% (inactive) and -34.1% (active): [4]; 10 µM unless noted
12.7% (inactive) and -28.3% (active): [9]; 10 µM unless noted
inactive: [1]; 10 µM unless noted 45.4% and 40.3%

Cn1c(SSc2ccc(-c3cccnc3)n2C)ccc1-c1cccnc1
inactive: [1]; 10 µM unless noted 115% and 107% | [3]; 10 µM unless noted 102% and 105% | [4]; 10 µM unless noted 91.4% and 110% | [5]; 10 µM unless noted 105% and 110% | [6]; 10 µM unless noted 82.1% and 93.5% | [7]; 10 µM unless noted 77.9% and 93.7% | [8]; 10 µM unless noted 116% and 122% | [9]; 10 µM unless noted 86.1% and 93.8% | [10]; 10 µM unless noted 101% and 98.4%
75.9% (inactive) and 7.91% (active): [2]; 10 µM unless noted

CCCCCN(CCCCC)CC(O)c1cc2c(c3ccccc13)CCCC2 (centres undefined)
inactive: [1]; 10 µM unless noted 75.5% and 80.2% | [2]; 10 µM unless noted 23.5% and 24.7% | [3]; 10 µM unless noted 65.4% and 74.3% | [5]; 10 µM unless noted 26% and 87.5% | [6]; 10 µM unless noted 86.7% and 80% | [7]; 10 µM unless noted 55.5% | [8]; 10 µM unless noted 68.8% and 52% | [9]; 10 µM unless noted 71.9% and 71.5% | [10]; 10 µM unless noted 76.8% and 72.4%
8.63% (active) and 59.1% (inactive): [4]; 10 µM unless noted

Cc1cc(N=Nc2ccc(C)c(N=Nc3cc(C)c(N)cc3N)c2)c(N)cc1N
inactive: [1]; 10 µM unless noted 107% and 90.9% | [2]; 10 µM unless noted 75.9% and 34.5% | [3]; 10 µM unless noted 89.3% and 98.5% | [4]; 10 µM unless noted 68.6% and 73.3% | [5]; 10 µM unless noted 91.1% and 89.1% | [6]; 10 µM unless noted 98.9% and 80.7% | [7]; 10 µM unless noted 98.6% and 66% | [8]; 10 µM unless noted 87.9% and 99.8% | [9]; 10 µM unless noted 91.4% and 89.9% | [10]; 10 µM unless noted 90.8% and 65.4%

O=C1c2c(O)cc(O)cc2OC(c2ccc(O)c(O)c2)C1O (centres undefined)
inactive: [1]; 10 µM unless noted 132% | [2]; 10 µM unless noted 104% | [3]; 10 µM unless noted 118% | [4]; 10 µM unless noted 106% | [5]; 10 µM unless noted 124% | [6]; 10 µM unless noted 111% | [7]; 10 µM unless noted 119% | [8]; 10 µM unless noted 107% | [9]; 10 µM unless noted 107%

CCOC(=O)c1c(C)oc(C)c(C(=O)OCC)c1=O
inactive: [1]; 10 µM unless noted 118% and 110% | [2]; 10 µM unless noted 102% and 87% | [3]; 10 µM unless noted 133% and 100% | [4]; 10 µM unless noted 109% and 108% | [5]; 10 µM unless noted 104% and 117% | [6]; 10 µM unless noted 102% and 104% | [7]; 10 µM unless noted 133% and 105% | [8]; 10 µM unless noted 102% and 92.8% | [9]; 10 µM unless noted 102% and 107% | [10]; 10 µM unless noted 98.8%

O=C1C2=C(C(=O)c3ccccc31)C(O)(S(=O)(=O)O)C(O)(S(=O)(=O)O)C1N=CC=CC21 (centres undefined)
6.52% (active) and 15.4% (inactive): [7]; 10 µM unless noted
inactive: [1]; 10 µM unless noted 64.2% and 48% | [2]; 10 µM unless noted 13.5% and 40% | [3]; 10 µM unless noted 73% and 62.1% | [4]; 10 µM unless noted 58.3% and 47.6% | [5]; 10 µM unless noted 76.7% and 58.1% | [6]; 10 µM unless noted 52.2% and 36.5% | [8]; 10 µM unless noted 25.4% and 20.8% | [9]; 10 µM unless noted 71.4% and 35.3% | [10]; 10 µM unless noted 42.9%
